The results in this text go back to PubChem BioAssay (EPA / NIEHS).

Activity calls are given as the source filed them. Rule for the calls: active = hit-call score of the fitted dose curve at least 0.9, where 1 is the maximum; inactive = score below 0.9.

Read-out in test [1]: Interleukin-1 alpha (IL1a), IL1A (gene 3552)
Description: BSK_KF3CT_IL1a: BioMAP Diversity Plus: KF3CT Assay for Interleukin-1 alpha (IL1a) Biomarker Activity (AID 2283070). The following applies: primary human keratinocytes with fibroblasts; actives raise or lower the signal. In outline: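 Readout is IL-1a level by ELISA, compared bidirectionally with DMSO as baseline. Cells: human keratinocytes co-cultured with foreskin fibroblasts, harvested 24 h post-dose.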

Read-out in test [2]: TIMP metallopeptidase inhibitor 2 (TIMP2), TIMP2 (gene 7077)
Description: BSK_KF3CT_TIMP2: BioMAP Diversity Plus: KF3CT Assay for TIMP metallopeptidase inhibitor 2 (TIMP2) Biomarker Activity (AID 2283071). The following applies: primary human keratinocytes with fibroblasts; actives raise or lower the signal. The method, boiled down: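 TIMP-2 measured by ELISA at 24 h in human keratinocyte/fibroblast primary co-cultures exposed to chemicals. Both increases and decreases were fitted against DMSO. Parallel cultures were stained with SRB for total protein as an overt-cytotoxicity check.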

Read-out in test [3]: Transforming growth factor beta 1 (TGFb1), TGFB1 (gene 7040)
Description: BSK_KF3CT_TGFb1: BioMAP Diversity Plus: KF3CT Assay for Transforming growth factor beta 1 (TGFb1) Biomarker Activity (AID 2283072). The following applies: primary human keratinocytes with fibroblasts; actives raise or lower the signal. In outline:
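ELISA quantifies TGF-b1 at 24 h post-dose in a primary human skin co-culture of keratinocytes and fibroblasts, with gain or loss judged against DMSO. Parallel SRB total-protein staining flags overt cytotoxicity.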

Read-out in test [4]: C-C motif chemokine 2 (Homo sapiens) (UniProt P13500)
Description: BSK_KF3CT_MCP1: BioMAP Diversity Plus: KF3CT Assay for Monocyte Chemoattractant Protein 1 (MCP1/CCL2) Biomarker Activity (AID 2283073). Conditions: primary human keratinocytes with fibroblasts; actives raise or lower the signal. The method, boiled down: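 Keratinocytes and foreskin fibroblasts were co-cultured, dosed with chemical, and sampled 24 h later. MCP-1 was quantified by ELISA, and the endpoint was analyzed with bidirectional fitting using DMSO as negative control.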

Read-out in test [5]: Matrix Metallopeptidase 9 (MMP9), MMP9 (gene 4318)
Description: BSK_KF3CT_MMP9: BioMAP Diversity Plus: KF3CT Assay for Matrix Metallopeptidase 9 (MMP9) Biomarker Activity (AID 2283074).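 For AC50: MMP9 protein level quantified by ELISA in the co-culture.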 Conditions: primary human keratinocytes with fibroblasts; actives raise or lower the signal. The method, boiled down: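 Values come from bidirectional fitting relative to DMSO of MMP-9 levels, which were measured by ELISA. Measurements were taken 24 h after chemical dosing of a keratinocyte and foreskin fibroblast co-culture.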

Read-out in test [6]: urokinase plasminogen activator (uPA), PLAU (gene 5328)
Description: BSK_KF3CT_uPA: BioMAP Diversity Plus: KF3CT Assay for urokinase plasminogen activator (uPA) Biomarker Activity (AID 2283075). The following applies: primary human keratinocytes with fibroblasts; actives raise or lower the signal. The method, boiled down: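 Values derive from bidirectional fitting against DMSO controls. Keratinocyte/foreskin fibroblast co-cultures received chemical; 24 h later uPA was detected by ELISA, with SRB total-protein staining in parallel wells for overt cytotoxicity.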

Read-out in test [7]: CD40, CD40 (gene 958)
Description: BSK_LPS_CD40: BioMAP Diversity Plus: LPS Assay for CD40 Biomarker Activity (AID 2283076). The following applies: primary human HUVEC with PBMC; actives raise or lower the signal. In outline:
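CD40 signal, measured by ELISA, is fitted in both directions relative to DMSO vehicle. The system is an LPS-driven human vascular primary co-culture of endothelial cells and PBMC, sampled 24 h after compound addition.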

Read-out in test [8]: E-selectin (Homo sapiens) (UniProt P16581)
Description: BSK_LPS_Eselectin: BioMAP Diversity Plus: LPS Assay for Eselectin Biomarker Activity (AID 2283077). Conditions: primary human HUVEC with PBMC; actives raise or lower the signal. In outline:
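Signal of E-selectin, detected by ELISA, served as the endpoint; cells were umbilical vein endothelium with PBMC, read 24 h after treatment. DMSO defined baseline, and both increases and decreases were fitted.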

Read-out in test [9]: Interleukin-8 (IL8), CXCL8 (gene 3576)
Description: BSK_LPS_IL8: BioMAP Diversity Plus: LPS Assay for Interleukin-8 (IL8) Biomarker Activity (AID 2283078). Conditions: primary human HUVEC with PBMC; actives raise or lower the signal. The method, boiled down:
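Endothelial cells and PBMC from human donors are co-cultured, treated with chemicals and LPS, then assayed for IL-8 by ELISA after 24 h. Parallel SRB staining (0.1% SRB after 10% TCA fixation, 560 nm) flags cytotoxicity.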

Test [10] can be described thus: BSK_LPS_SRB: Viability Assessment in the BioMAP Diversity Plus: LPS Assay (AID 2283079).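 Note: total protein by sulforhodamine B absorbance as a cytotoxicity measure; measured one day after compound addition; fitted in both directions against DMSO so loss or gain of signal counts.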 Conditions: primary human HUVEC with PBMC. In outline:
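Overt cytotoxicity was gauged by sulforhodamine B total-protein staining in a primary human vascular endothelial and mononuclear cell co-culture 24 h post-dosing. Activity was fitted in both directions relative to DMSO.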

Read-out in test [11]: Interleukin-1 alpha (IL1a), IL1A (gene 3552)
Description: BSK_LPS_IL1a: BioMAP Diversity Plus: LPS Assay for Interleukin-1 alpha (IL1a) Biomarker Activity (AID 2283080). The following applies: primary human HUVEC with PBMC; actives raise or lower the signal. The method, boiled down: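 Measured: IL-1 alpha via ELISA at 24 h in LPS-activated human umbilical vein endothelium–PBMC co-culture. Baseline: DMSO, bidirectional fitting.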

Read-out in test [12]: Monocyte Chemoattractant Protein-1 (MCP1), CCL2 (gene 6347)
Description: BSK_LPS_MCP1: BioMAP Diversity Plus: LPS Assay for Monocyte Chemoattractant Protein-1 (MCP1) Biomarker Activity (AID 2283081).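 For AC50: secreted MCP-1 protein quantified by ELISA in culture supernatant.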 Conditions: primary human HUVEC with PBMC; actives raise or lower the signal. In outline: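 LPS-stimulated HUVEC/PBMC co-culture; chemical, 24 h; MCP-1 by ELISA; bidirectional fit vs DMSO; cytotoxicity via SRB (0.1% stain, 10% TCA fix, 560 nm) in parallel wells.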

A short description of test [13]: BSK_LPS_PGE2: BioMAP Diversity Plus: LPS Assay for Prostaglandin E2 (PGE2) Biomarker Activity (AID 2283082). The following applies: primary human HUVEC with PBMC; actives raise or lower the signal. The method, boiled down: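 PGE2 release measured by ELISA in an LPS-activated co-culture of human umbilical vein endothelial cells and peripheral blood mononuclear cells, read at 24 h post-dosing. DMSO served as baseline for bidirectional curve fitting.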

Read-out in test [14]: Macrophage colony-stimulating factor (MCSF), CSF1 (gene 1435)
Description: BSK_LPS_MCSF: BioMAP Diversity Plus: LPS Assay for Macrophage colony-stimulating factor (MCSF) Biomarker Activity (AID 2283083). Conditions: primary human HUVEC with PBMC; actives raise or lower the signal. In outline:
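Compound is added to a human vascular primary co-culture of umbilical vein endothelium and blood mononuclear cells. After 24 h, M-CSF is quantified by ELISA. Signal changes are fitted in both directions against DMSO.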

Read-out in test [15]: Tissue Factor, F3 (gene 2152)
Description: BSK_LPS_TissueFactor: BioMAP Diversity Plus: LPS Assay for Tissue Factor Biomarker Activity (AID 2283084). The following applies: primary human HUVEC with PBMC; actives raise or lower the signal. The method, boiled down: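 In this co-culture system of umbilical vein endothelium with PBMC, stimulated with LPS, cell-surface CD142 is detected by ELISA at 24 h. Endpoint values derive from bidirectional fitting, DMSO serving as baseline.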

Read-out in test [16]: Tumor necrosis factor (Homo sapiens) (UniProt P01375)
Description: BSK_LPS_TNFa: BioMAP Diversity Plus: LPS Assay for Tumour Necrosis Factor alpha (TNFa) Biomarker Activity (AID 2283085).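 Note: TNFa protein level quantified by ELISA in the co-culture.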 Conditions: primary human HUVEC with PBMC; actives raise or lower the signal. In outline:
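TNFa was quantified by ELISA in LPS-activated co-cultures of human endothelial cells and PBMC, 24 h post-dosing. Both increases and decreases versus DMSO were fitted.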

Read-out in test [17]: Vascular cell adhesion molecule 1 (VCAM1), VCAM1 (gene 7412)
Description: BSK_LPS_VCAM1: BioMAP Diversity Plus: LPS Assay for Vascular cell adhesion molecule 1 (VCAM1) Biomarker Activity (AID 2283086). The following applies: primary human HUVEC with PBMC; actives raise or lower the signal. In outline: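 VCAM-1 quantified by ELISA in an LPS-activated co-culture of human endothelial cells and peripheral blood mononuclear cells, read 24 h post-treatment. Fitted in both directions versus DMSO; parallel SRB staining flags overt cytotoxicity.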

Read-out in a further test: CD38, CD38 (gene 952)
Description: BSK_SAg_CD38: BioMAP Diversity Plus: SAg Assay for CD38 Biomarker Activity (AID 2283087). Conditions: primary human HUVEC with PBMC; actives raise or lower the signal. In outline:
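CD38 quantified by ELISA (fluorescence) in a superantigen-activated endothelial cell–PBMC co-culture at 24 h post-dose. Activity fitted in both directions relative to DMSO; parallel SRB and Alamar Blue cytotoxicity read-outs.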

Read-out in a further test: CD69, CD69 (gene 969)
Description: BSK_SAg_CD69: BioMAP Diversity Plus: SAg Assay for CD69 Biomarker Activity (AID 2283089).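 Note: cell surface CD69 protein quantified by ELISA with fluorescence detection.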 The following applies: primary human HUVEC with PBMC; actives raise or lower the signal. In outline: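 HUVEC co-cultured with PBMC were dosed with chemical, and CD69 was measured by ELISA with fluorescence read-out 24 h later. Bidirectional curve fitting used DMSO as negative control and activity baseline.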

Read-out in test [18]: CD40, CD40 (gene 958)
Description: BSK_SAg_CD40: BioMAP Diversity Plus: SAg Assay for CD40 Biomarker Activity (AID 2283088). The following applies: primary human HUVEC with PBMC; actives raise or lower the signal. The method, boiled down: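 Fluorescence ELISA read-out of CD40 from umbilical vein endothelium plus peripheral blood mononuclear cells, sampled 24 h after dosing. Values come from bidirectional curve fitting with DMSO as baseline.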

Sequence of E-selectin (Homo sapiens) (P16581 whole entry, looked up): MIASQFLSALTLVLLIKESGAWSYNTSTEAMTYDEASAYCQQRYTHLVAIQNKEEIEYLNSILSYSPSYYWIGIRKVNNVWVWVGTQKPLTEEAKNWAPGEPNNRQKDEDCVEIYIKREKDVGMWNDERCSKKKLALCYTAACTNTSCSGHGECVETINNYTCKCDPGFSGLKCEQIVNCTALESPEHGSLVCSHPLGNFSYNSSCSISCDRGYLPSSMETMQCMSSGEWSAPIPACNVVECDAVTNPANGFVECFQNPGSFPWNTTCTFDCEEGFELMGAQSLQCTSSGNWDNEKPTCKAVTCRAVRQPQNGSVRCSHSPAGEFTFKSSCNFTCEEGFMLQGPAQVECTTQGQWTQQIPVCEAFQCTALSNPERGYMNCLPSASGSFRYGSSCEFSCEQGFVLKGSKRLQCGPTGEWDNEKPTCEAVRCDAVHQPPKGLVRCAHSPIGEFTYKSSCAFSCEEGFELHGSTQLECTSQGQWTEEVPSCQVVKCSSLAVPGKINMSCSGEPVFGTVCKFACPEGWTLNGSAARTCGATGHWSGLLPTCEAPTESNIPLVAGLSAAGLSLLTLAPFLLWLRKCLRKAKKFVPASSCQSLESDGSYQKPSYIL
Sequence of Tumor necrosis factor (Homo sapiens) (P01375 whole entry, looked up): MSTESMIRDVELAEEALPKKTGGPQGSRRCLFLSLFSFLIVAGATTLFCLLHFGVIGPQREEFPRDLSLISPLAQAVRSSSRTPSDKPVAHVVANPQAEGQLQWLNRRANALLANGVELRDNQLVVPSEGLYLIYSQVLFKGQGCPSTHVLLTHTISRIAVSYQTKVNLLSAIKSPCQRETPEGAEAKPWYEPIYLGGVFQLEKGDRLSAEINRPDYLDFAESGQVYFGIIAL

On to `CCOP(=S)(Oc1cnc(C(C)(C)C)nc1)OC(C)C` (configuration not stated), for which the AC50 is 24.1 µM (active) in test [1]; 38.4 µM (active) in test [2]; 27.1 µM (active) in test [5]; 37.9 µM (active) with CD40, CD40 (gene 958) [7]; 30.9 µM (active) in test [8]; 30.5 µM (active) in test [9]. The AC50 in test [10] is 30.3 µM (active); in test [11] it was 36.7 µM (active); in test [12], 32.2 µM (active); in test [13], 31.8 µM (active); in [14], 32.6 µM (active); in test [15], 33.1 µM (active). In addition, the AC50 in test [16] is 36.5 µM (active); in [17] it was 32.5 µM (active); with CD38, CD38 (gene 952), 36.2 µM (active); with CD69, CD69 (gene 969), 30 µM (active). The result in [3], in test [4] and in test [6] was inactive.

As for `CC[C@H](C)[C@H]1O[C@]2(C=C[C@@H]1C)C[C@@H]1C[C@@H](C/C=C(\C)[C@@H](O[C@H]3C[C@H](OC)[C@@H](O[C@H]4C[C@H](OC)[C@@H](NC)[C@H](C)O4)[C@H](C)O3)[C@@H](C)/C=C/C=C3\CO[C@@H]4[C@H](O)C(C)=C[C@@H](C(=O)O1)[C@]34O)O2`, the AC50 in [1] was 5.84 µM (active); in test [2], 8.99 µM (active); in test [3] it was 10.8 µM (active); in test [4], 7.96 µM (active); in test [5], 6.21 µM (active); in test [6], 9.27 µM (active). The AC50 is 1.86 µM (active) with CD40, CD40 (gene 958) [7]; 5.98 µM (active) in test [8]; 5.57 µM (active) in test [9]; 5.52 µM (active) in [10]; 3.68 µM (active) in test [11]; 5.49 µM (active) in test [12]. Further, the AC50 in test [14] was 4.33 µM (active); in [15], 9.74 µM (active); in test [16], 4.56 µM (active); in test [17], 7.42 µM (active); with CD38, CD38 (gene 952) it was 3.25 µM (active); with CD69, CD69 (gene 969), 4.17 µM (active). For the same compound, in test [13], the outcome was inactive.

Regarding `CCCSP(=O)(OCC)Oc1ccc(Br)cc1Cl` (configuration not stated), the result in test [1], in test [2], in [3], in [4], in [5] and in test [6] was inactive. The outcome in the test with CD40, CD40 (gene 958) [7] is “inactive”; in test [8] it was “inactive”; in test [10] it was “inactive”; in [11], “inactive”; in [12], “inactive”; in test [13], “inactive”. For the same compound, the result in [14] and in test [15] was inactive. Also, the AC50 in test [9] was 30.2 µM (active); in [16] it was 35.3 µM (active); with CD38, CD38 (gene 952), 30.5 µM (active); with CD40, CD40 (gene 958) [18], 31.9 µM (active); with CD69, CD69 (gene 969), 27.8 µM (active).

For orientation: AC50 means the midpoint of the concentration-response curve, whichever way the signal moves.
